Reference: PubChem BioAssay
Several values for one entry are separate records, joined by “and”; a condition that tells them apart may be missing. Identical values can stand only once. Some compounds were tested as several samples or in several runs, with calls that do not always agree. Activity calls are given as the source filed them. Unless noted, no rule for the calls is given here.

What was measured:
[1] = Cy5 fluorescence interference with SSB-bound oligo, artefact control for HCV NS3 helicase inhibitor project, biochemical, NIH Clinical Collection, E. coli SSB (AID 743268)
[2] = test system: Hepatitis C virus NS3 helicase; assay: HCV NS3 helicase inhibitors, primary screen, biochemical, fluorescence polarization, NIH Clinical Collection (AID 743270); details: NS3 helicase binding to Cy5-dT15 DNA, stronger effect = higher value, concentration not given here
[3] = molecular target: Single-stranded DNA-binding protein (Escherichia coli (strain K12)) (UniProt P0AGE0); assay: E. coli SSB displacement from DNA, counter-screen for HCV NS3 helicase inhibitor project, biochemical, fluorescence polarization, NIH Clinical Collection (AID 743271; in the data active = inhibition above about 28%); details: stronger effect = higher value, concentration not given here
[4] = fluorescence interference in NS3h assay format, artefact control for HCV NS3 helicase inhibitor project, biochemical, NIH Clinical Collection (AID 743272); details: fluorescence interference counterscreen, stronger effect = lower value;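 also: HCV NS3 helicase with a Cy5 labelled single stranded DNA probe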
[5] = stimulators of nuclear beta-catenin in C2C12, primary screen, imaging, WNT3A-conditioned medium, mouse C2C12, NPC library (AID 1117326; in the data active = nuclear beta-catenin stimulation mostly above about 4.2%, no sharp cut-off; inactive = mostly below about 10%); details: stronger effect = higher value
[6] = stimulators of insulin release from INS-1E, primary screen, cell-based, 5 mM glucose, NPC library (AID 1117329;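 active = compound raises insulin release from rat beta cells at 5 mM glucose, no numeric limit stated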); details: rat INS-1E insulin secretion, at 10 µM, stronger effect = higher value
[7] = growth inhibition of GSK3B-pretreated HCT116 cells – cell-based, CellTiter-Glo, 0.2 to 20 µM (AID 1117336;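 active = compounds lowering colon cancer cell viability after pretreatment blocking the GSK3B kinase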); details: HCT116 viability after GSK3B inhibitor, at 20 µM, stronger effect = higher value
[8] = inhibition of endothelial tube formation, primary screen, imaging, VEGF stimulated, CD31 staining, tube area, NPC library (AID 1117340;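 active = compound that reduces growth-factor-driven endothelial tube area in a mixed cell culture, no cutoff stated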); details: VEGF-stimulated ADSC/ECFC co-culture, at 10 µM, stronger effect = higher value
[9] = glucagon-like peptide 1 release enhancers, primary assay, NCI-H716 cell line, NPC library (AID 1117341;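 active = compound raises GLP1 secretion from the human gut endocrine cells, with no numeric limit stated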); details: NCI-H716 cells, at 10 µM, stronger effect = higher value
[10] = HCT116 colon cancer cell growth inhibition, primary screen, CellTiter-Glo luminescence, NPC library (AID 1117342;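 active = compounds that lower survival of HCT116 colon cancer cells in the luminescence readout, no numeric limit stated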); details: at 20 µM (top of the series)
[11] = CellTiter-Glo luminescent readout of SW480 viability loss, NPC library primary (AID 1117343;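 active = compounds that lower viability of the colon cancer cells in the luminescence readout, with no numeric limit stated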); details: CellTiter-Glo luminescence; at 20 µM (top of the series)
[12] = decreased DLD-1 cellular survival, CellTiter-Glo luminescent readout, NPC compound collection, primary HTS (AID 1117346;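 active = compounds that lower survival of DLD-1 colon cancer cells in the luminescence readout, no cutoff given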); details: DLD-1 viability, CellTiter-Glo luminescence; at 20 µM (top of the series)
[13] = molecular target: 6-phosphogluconate dehydrogenase, decarboxylating (Homo sapiens) (UniProt P52209); assay: 6PGD enzyme inhibitors, primary screen, biochemical, human, recombinant enzyme, NADPH absorbance (AID 1159550;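 active = at least 20% inhibition of 6-phosphogluconate dehydrogenase activity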); details: recombinant 6PGD, NADPH absorbance 341 nm; at 10 µM; stronger effect = higher value
[14] = differential killing of epithelial or mesenchymal cells, primary screen, imaging, PC-3E GFP, TEM4-18 mCherry, co-culture (AID 1345086;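 active = compounds killing one labelled cell type while sparing the other, by normalised counts and ratio limits, not self-fluorescent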;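 as to all read-outs here: cells exposed to compound for 72 h before imaging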;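 as to red/green cell ratio (normalised): normalised mesenchymal count divided by normalised epithelial count so high means epithelial killing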); details: imaging cell counts, at 1 µM; for red/green cell ratio (normalised): actives lie on both sides, counts scaled to control wells, 1 = unselective
[15] = survival rescue of mitochondrial mutant cells in low glucose, primary screen, MELAS cybrids, Rieske KO mouse fibroblasts, CellTiter-Glo (AID 1508586;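 active = mean z-score across replicates of 1.96 or higher in either the MELAS or the Rieske mutant cell line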;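 also: z relative to plate mean and SD of compound and empty wells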)
[16] = molecular target: NAD(+) hydrolase SARM1 (Homo sapiens) (UniProt Q6SZW1); assay: SARM1 TIR NADase inhibitors, cell lysate, NAD-Glo luminescence (AID 1508614;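 active = compound whose remaining NAD level is above about 45 nM, limit read from the data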;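 also: higher remaining NAD means stronger inhibition of SARM1 NADase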); details: SAM-TIR HEK293T lysate NADase, at 1 µM, stronger effect = higher value
[17] = molecular target: Mitogen-activated protein kinase 7 (Homo sapiens) (UniProt Q13164); assay: ERK5 transactivation activators in reporter cells, primary screen, cell-based, HTS (AID 1508626;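 active = luciferase signal above three times the same-plate solvent-only control wells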;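 also: luciferase driven by Gal4-ERK5 fusion binding five Gal4 sites before minimal TATA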); details: HeLa Gal4-ERK5 transactivation, 18 h, at 5 µM, stronger effect = higher value
F380Y = assay: modulators of BK channel variants, profiling panel, selectivity assay, cell-based, U2OS BacMam, thallium flux, beta subunits (AID 1259406;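 active = thallium flux through the channel raised or lowered by more than 3 SD from vehicle-only wells, actives on both sides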;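 also: initial slope of Thallos dye fluorescence rise after thallium is added; log ratio against the mean of 0.3% DMSO vehicle wells on the same plate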); details: at 30 µM
[18] = liver-stage malaria parasite growth inhibition, primary screen, cell-based, HepG2, luciferase luminescence, HepG2 viability (AID 624349; in the data active = parasite load remaining mostly below about 12%, no sharp cut-off; inactive = mostly above about 10%;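 also: 100% = mean of DMSO negative control wells on the same plate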); details: P. berghei liver stage in HepG2, luciferase luminescence, concentration not given here; parasite load remaining: stronger effect = lower value; viability: measured here: HepG2 viability without parasites
[19] = sensitizers of A549 cells to miR-34 induction, primary screen, imaging, A549 dox-inducible miR-34, nuclei and caspase counts (AID 1347080;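 active = compounds whose cell count with miR-34 switched on is under 0.7 times the count with it off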); details: A549 miR-34 inducible, Hoechst nuclei count, 48 h
[20] = measured here: epithelial PC-3E GFP cell survival
[21] = measured here: mesenchymal TEM4-18 mCherry cell survival
[22] = MELAS cybrid survival, CellTiter-Glo 48 h, stronger effect = higher value
[23] = Rieske KO mouse fibroblast survival, CellTiter-Glo 72 h
[24] = stronger effect = lower value, cell number ratio, induced over uninduced
[25] = measured here: relative caspase fold change +Dox/-Dox
[26] = measured here: total cells with miR-34 induction, stronger effect = lower value
[27] = measured here: total cells without miR-34 induction

Mitogen-activated protein kinase 7 (Homo sapiens), sequence (Q13164 whole entry, looked up, the tested form may be a part): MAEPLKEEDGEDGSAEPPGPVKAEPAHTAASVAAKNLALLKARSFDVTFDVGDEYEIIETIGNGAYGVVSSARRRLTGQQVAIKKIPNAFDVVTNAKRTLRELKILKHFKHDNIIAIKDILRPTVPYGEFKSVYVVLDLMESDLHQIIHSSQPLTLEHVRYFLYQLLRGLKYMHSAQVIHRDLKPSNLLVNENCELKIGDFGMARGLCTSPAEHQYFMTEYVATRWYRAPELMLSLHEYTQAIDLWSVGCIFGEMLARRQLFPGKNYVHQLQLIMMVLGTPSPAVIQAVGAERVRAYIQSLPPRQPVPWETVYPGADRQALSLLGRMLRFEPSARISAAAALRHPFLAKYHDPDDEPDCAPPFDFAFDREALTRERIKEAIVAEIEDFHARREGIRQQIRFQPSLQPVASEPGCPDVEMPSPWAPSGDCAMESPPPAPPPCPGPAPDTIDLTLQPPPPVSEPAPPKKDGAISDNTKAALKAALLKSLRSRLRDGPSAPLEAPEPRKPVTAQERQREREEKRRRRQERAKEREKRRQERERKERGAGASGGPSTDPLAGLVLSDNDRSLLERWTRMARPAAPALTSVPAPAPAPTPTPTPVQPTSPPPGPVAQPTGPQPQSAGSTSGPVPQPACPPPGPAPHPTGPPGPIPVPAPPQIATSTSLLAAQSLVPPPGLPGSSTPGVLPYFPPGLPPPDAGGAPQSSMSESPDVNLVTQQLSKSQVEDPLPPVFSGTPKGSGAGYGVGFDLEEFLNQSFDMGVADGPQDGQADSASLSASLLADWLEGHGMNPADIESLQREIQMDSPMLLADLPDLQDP
6-phosphogluconate dehydrogenase, decarboxylating (Homo sapiens), sequence (P52209 whole entry, looked up): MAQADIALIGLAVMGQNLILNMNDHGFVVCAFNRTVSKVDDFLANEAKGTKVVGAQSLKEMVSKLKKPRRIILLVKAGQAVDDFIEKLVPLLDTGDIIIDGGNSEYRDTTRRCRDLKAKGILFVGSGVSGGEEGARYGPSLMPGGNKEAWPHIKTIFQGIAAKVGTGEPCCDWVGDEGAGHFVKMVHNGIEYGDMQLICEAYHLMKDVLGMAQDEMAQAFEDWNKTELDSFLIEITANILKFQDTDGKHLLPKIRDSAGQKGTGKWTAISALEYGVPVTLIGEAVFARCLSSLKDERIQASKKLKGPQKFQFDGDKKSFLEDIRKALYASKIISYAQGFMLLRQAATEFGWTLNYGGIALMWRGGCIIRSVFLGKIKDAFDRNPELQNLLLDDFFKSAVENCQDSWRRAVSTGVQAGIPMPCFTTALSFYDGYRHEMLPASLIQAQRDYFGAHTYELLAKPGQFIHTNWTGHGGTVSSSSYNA
NAD(+) hydrolase SARM1 (Homo sapiens), sequence (Q6SZW1 whole entry, looked up, the tested form may be a part): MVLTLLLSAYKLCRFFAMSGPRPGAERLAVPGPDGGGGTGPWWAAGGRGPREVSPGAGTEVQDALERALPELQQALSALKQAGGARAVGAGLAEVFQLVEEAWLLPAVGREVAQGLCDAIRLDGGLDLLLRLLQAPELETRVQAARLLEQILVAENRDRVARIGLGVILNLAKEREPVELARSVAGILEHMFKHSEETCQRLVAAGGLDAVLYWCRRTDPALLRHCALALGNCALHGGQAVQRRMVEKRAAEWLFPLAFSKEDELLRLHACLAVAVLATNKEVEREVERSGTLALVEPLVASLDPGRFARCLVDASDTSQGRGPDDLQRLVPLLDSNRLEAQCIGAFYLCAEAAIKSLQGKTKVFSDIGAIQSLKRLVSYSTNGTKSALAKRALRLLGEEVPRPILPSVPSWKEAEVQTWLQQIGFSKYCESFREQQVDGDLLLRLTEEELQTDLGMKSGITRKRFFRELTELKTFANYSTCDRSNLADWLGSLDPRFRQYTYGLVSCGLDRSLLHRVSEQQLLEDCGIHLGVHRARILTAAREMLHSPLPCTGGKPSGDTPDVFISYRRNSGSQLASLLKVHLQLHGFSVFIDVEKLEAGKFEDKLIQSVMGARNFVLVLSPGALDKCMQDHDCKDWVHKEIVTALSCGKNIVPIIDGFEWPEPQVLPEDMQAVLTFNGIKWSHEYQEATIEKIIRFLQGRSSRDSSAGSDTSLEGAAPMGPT

COc1ccc2cc(CCC(C)=O)ccc2c1
1.12: normalised cell number [14, 20]
3.7%: nuclear beta-catenin stimulation ([5]; stimulation, at 2 µM)
1.27: normalised cell number [14, 21]
inactive: inhibition [2] -1.36% | inhibition [3] 1.05% | fluorescence ratio [4] 0.99 | nuclear beta-catenin stimulation ([5]; at 10 µM) 5.3% | insulin secretion stimulation [6] 1.5% | viability decrease [7] -7.2% | tube area decrease [8] -5.2% | GLP1 secretion stimulation [9] 0.4% | inhibition of viability [10] -6.2% | viability decrease (inhibition) [11] 4.5% | inhibition [13] -24.5% | red/green cell ratio (normalised) [14] 1.14 | z-score [15, 22] -0.0447 and 0.0297 and 0.548 | remaining NAD [16] 10 nM | luciferase signal [17] 92 AU
active: fluorescence ratio [1] 0.1 | viability decrease (inhibition) [12] -3.8% | log fold change Tl+ flux (F380Y) -0.158
-0.132 and -0.0567 and -0.121: z-score [15, 23]

C[C@@H]1O[C@@H](OC[C@H]2O[C@@H](Oc3c(-c4ccc(O)c(O)c4)oc4cc(O)cc(O)c4c3=O)[C@H](O)[C@@H](O)[C@@H]2O)[C@H](O)[C@H](O)[C@H]1O
84.5%: viability [18]
inactive: parasite load remaining [18] 117% | fluorescence ratio [1] 0.95 | inhibition [2] 5.94% | inhibition [3] 11.4% | fluorescence ratio [4] 1.02 | nuclear beta-catenin stimulation ([5]; at 10 µM) 0% | insulin secretion stimulation [6] 0.6% | tube area decrease [8] 4.5% | GLP1 secretion stimulation [9] -1.2% | viability decrease (inhibition) [12] 44.7% | inhibition [13] 4.58% | remaining NAD [16] 10 nM | log fold change Tl+ flux (F380Y) -0.0319
1.9%: nuclear beta-catenin stimulation ([5]; stimulation, at 2 µM)
active: viability decrease [7] 56% | inhibition of viability [10] 70.9% | viability decrease (inhibition) [11] 59.4%

CN(C)CC/C=C1\c2ccccc2COc2ccccc21
inactive: parasite load remaining [18] 66.1% and 36% and 100% | fluorescence ratio [1] 0.98 | inhibition [2] -1.36% | inhibition [3] 4.1% | fluorescence ratio [4] 0.9 | nuclear beta-catenin stimulation ([5]; at 10 µM) -0.4% | insulin secretion stimulation [6] -0.9% | viability decrease [7] -44.3% | tube area decrease [8] -0.9% | GLP1 secretion stimulation [9] 5.2% | inhibition of viability [10] 12% | viability decrease (inhibition) [12] -3.7% | inhibition [13] 2.99% | fold change [19, 24] 0.953 and 0.908 and 0.946 | z-score [15, 22] 0.295 | remaining NAD [16] 10 nM | luciferase signal [17] 96 AU | log fold change Tl+ flux (F380Y) 0.0501
9160 and 8980 and 8750: cell count [19, 26]
9610 and 9880 and 9250: cell count [19, 27]
active: viability decrease (inhibition) [11] 54.8%
1.39 and 2.7 and 1.08: fold change [19, 25]
0.3%: nuclear beta-catenin stimulation ([5]; stimulation, at 2 µM)
121% and 46.9% and 88.3%: viability [18]
0.581: z-score [15, 23]

C[C@]12CCC(=O)C=C1CC[C@@H]1[C@@H]2C(=O)C[C@@]2(C)[C@H]1CC[C@]2(O)C(=O)CO
8880 and 10200: cell count [19, 27]
2.11 and 1.06: fold change [19, 25]
8700 and 9320: cell count [19, 26]
48% and 86.7% and 71%: viability [18]
-0.104: z-score [15, 23]
inactive: parasite load remaining [18] 29.2% and 101% and 66.2% | fluorescence ratio [1] 0.97 | inhibition [2] -1.97% | inhibition [3] 2.76% | fluorescence ratio [4] 0.97 | nuclear beta-catenin stimulation ([5]; at 10 µM) -0.9% | insulin secretion stimulation [6] -3.1% | viability decrease [7] -9.9% | tube area decrease [8] 4.3% | GLP1 secretion stimulation [9] -2.4% | inhibition of viability [10] 4.4% | viability decrease (inhibition) [11] 6.5% | viability decrease (inhibition) [12] -2.6% | inhibition [13] 4.09% | fold change [19, 24] 0.98 and 0.917 | z-score [15, 22] 1.14 | remaining NAD [16] 10 nM | luciferase signal [17] 36 AU | log fold change Tl+ flux (F380Y) 0.0198
1.3%: nuclear beta-catenin stimulation ([5]; stimulation, at 2 µM)

Cc1cccc(Nc2ccncc2S(=O)(=O)NC(=O)NC(C)C)c1
-0.333: z-score [15, 23]
inactive: parasite load remaining [18] 136% and 72.2% and 143% | fluorescence ratio [1] 1.01 | inhibition [2] -1.19% | inhibition [3] -0.1% | fluorescence ratio [4] 1.02 | nuclear beta-catenin stimulation ([5]; at 10 µM) -1.1% | insulin secretion stimulation [6] 5% | viability decrease [7] -8.2% | tube area decrease [8] -9.9% | GLP1 secretion stimulation [9] -2% | inhibition of viability [10] -1.7% | viability decrease (inhibition) [11] -0.7% | viability decrease (inhibition) [12] -9.6% | inhibition [13] -8.28% | fold change [19, 24] 0.955 and 0.95 | z-score [15, 22] -0.921 | remaining NAD [16] 10 nM | log fold change Tl+ flux (F380Y) 0.0355
0.599 and 1.15: fold change [19, 25]
-0.1%: nuclear beta-catenin stimulation ([5]; stimulation, at 2 µM)
8770 and 10100: cell count [19, 26]
9180 and 10600: cell count [19, 27]
83% and 88.5% and 82%: viability [18]

O=C1[C@H](CC[C@H](O)c2ccc(F)cc2)[C@@H](c2ccc(O)cc2)N1c1ccc(F)cc1
-0.4%: nuclear beta-catenin stimulation ([5]; stimulation, at 2 µM)
0.307: z-score [15, 23]
inactive: parasite load remaining [18] 62.8% | fluorescence ratio [1] 0.97 | inhibition [2] 2.77% | inhibition [3] 3.75% | fluorescence ratio [4] 0.95 | nuclear beta-catenin stimulation ([5]; at 10 µM) 4.5% | insulin secretion stimulation [6] 6% | viability decrease [7] 20.8% | tube area decrease [8] 19.9% | GLP1 secretion stimulation [9] 7.4% | inhibition of viability [10] 32.6% | viability decrease (inhibition) [11] 10.1% | viability decrease (inhibition) [12] 18% | inhibition [13] -1.06% | z-score [15, 22] -0.744 | remaining NAD [16] 10 nM | luciferase signal [17] 44 AU | log fold change Tl+ flux (F380Y) 0.0275
65.3%: viability [18]

CCCSc1ccc2nc(NC(=O)OC)[nH]c2c1
0.26: normalised cell number [14, 20]
active: nuclear beta-catenin stimulation ([5]; at 10 µM) 49% | viability decrease [7] 87.3% | tube area decrease [8] 102% | inhibition of viability [10] 76% | viability decrease (inhibition) [11] 86.6% | viability decrease (inhibition) [12] 56.7% | luciferase signal [17] 368 AU
24.2%: nuclear beta-catenin stimulation ([5]; stimulation, at 2 µM)
0.0317 and -0.672 and 1.64: z-score [15, 23]
0.24: normalised cell number [14, 21]
2.78 (active) and -2.05 (inactive): z-score [15, 22]
inactive: fluorescence ratio [1] 1.01 | inhibition [2] -2.27% | inhibition [3] -1.24% | fluorescence ratio [4] 1.01 | insulin secretion stimulation [6] -1% | GLP1 secretion stimulation [9] 0.9% | inhibition [13] -6.38% | red/green cell ratio (normalised) [14] 0.93 | remaining NAD [16] 10 nM | log fold change Tl+ flux (F380Y) -0.0721
